Screening data (PubChem)
An excerpt weighted towards active compounds, which were near 2.7% of everything screened.
Env fusion inh = inhibitors of HIV-1 Env-driven cell-cell fusion, primary screen, HeLa-JRFL effector, CEM21 target cells, luciferase; 1.1% of 360,000 active; inhibition, % at 12.3 µM;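 active = mean replicate inhibition score of at least 50 and every replicate individually at or above 50; inconclusive = only one of the two criteria met; inactive = mean below 50 and not all replicates reaching 50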
PGC1a acetyl inh = inhibitors of PGC1a acetylation signal, primary screen, cell-based, U2OS, AlphaScreen, inhibitor mode; inhibition, % at 15.6 µM; AlphaScreen anti-acetyl-lysine; with virally co-expressed GCN5 acetyltransferase; AID 651687, 2012; 0.17% of 350,000 active;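 active = every replicate shows inhibition of at least 40%; inconclusive = mean inhibition at least 40% but some replicate below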
GSIS activator = GLuc luminescence reporter in INS-1E cells, primary screen for activators of glucose-dependent secretion of insulin. activation, % at 16.6 µM. 0.61% of 370,000 active. INS-1E GLuc reporter insulin secretion, 2-3 h;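 active = lowest replicate activation of at least 40%, so every replicate reaches that level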
F508del corr = F508del CFTR correction, initial screen, CFBE line, single point | CFBE cells, YFP halide quenching; stimulated with forskolin plus potentiator P3; % fluorescence drop versus neutral controls | activity (quench increase), % at 7.58 µM | 0.36% of 350,000 active | AID 720511, 2013;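 active = mean added fluorescence quench of at least 8% versus neutral control, with both replicates also reaching 8%; inconclusive = only one of the mean or replicate conditions met; inactive = mean below 8% and not both replicates reaching 8%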;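 note: cells transiently co-express mutant CFTR-F508del with the halide-sensitive YFP; corrector assay measuring rescue of mutant channel to the surface after 24 h compound exposure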
PAX8 reporter = inhibitors of PAX8-driven TPO luciferase reporter, primary screen, RMG-I cells, single concentration | SteadyGlo, 24 h | inhibition, % at 12.6 µM | AID 652154, 2013 | 1.2% of 360,000 active;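 active = mean replicate inhibition at least 60% with every replicate also reaching 60%; inconclusive = only one of the two criteria is met; inactive = mean below 60% and not all replicates reaching 60%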;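 note: luciferase light reporting Pax8 driven TPO promoter activity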
EWS-Fli block = EWS/Fli-driven NR0B1 reporter inhibitors, primary screen, A673 cells, NR0B1 luciferase, luminescence, MLPCN library | viability-normalised | inhibition, % at 12.6 µM | 0.67% of 350,000 active;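 active = mean inhibition of at least 50% after viability correction, with every replicate also passing that limit; inconclusive = mean reaches 50% but only one of two replicates passes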;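 note: firefly luciferase signal divided by Alamar Blue viability fluorescence both relative to DMSO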
Hits are given with their value; n = inactive; u = inconclusive; x = no result given; [ ] = remark or other dose.

SMILES	Env fusion inh	PGC1a acetyl inh	GSIS activator	F508del corr	PAX8 reporter	EWS-Fli block
CC1CCCN(C(=O)c2nn(C)c3c2CS(=O)(=O)c2ccccc2-3)C1 (configuration not stated)	n	n	n	n	n	x
O=C(O)CNC(=O)c1ccc(Sc2ccccc2)c([N+](=O)[O-])c1	n	x	n	n	n	n
O=C(C1CCCCC1)N1C[C@@H]2[C@H](c3ccccc31)[C@H](CO)N2C(=O)Cc1ccccn1	x	n	n	n	n	n
CN1C(=O)c2cc(NC(=O)c3cscn3)ccc2OC[C@@H]2O[C@H](CC(=O)NCc3ccc(Cl)c(Cl)c3)CC[C@H]21	58[16.7 µM]	n	n	n	n	n
NS(=O)(=O)c1ccc(NC(=O)c2cc(Cl)sc2Cl)cc1	n	n	n	n	62.8	n
COc1ccc2c3c(n(C)c2c1)[C@H](CO)N(C(=O)Nc1ccc(F)cc1)CC31CN(CC2CCOCC2)C1	x	n	n	n	x	n
c1nc(N2CCOCC2)c2c3c(sc2n1)CCCC3	u	n	41	x	x	x
Cc1ccc2nc(-c3ccco3)c(Nc3ccccc3)n2c1	x	x	n	x	x	x
C/C(=N\NC(=O)CC1N=C(Cc2ccccc2)NNC1=O)c1ccccc1 (configuration not stated)	n	n	x	x	n	x
CCOc1ccc(Nc2oc(-c3ccc(Cl)cc3)nc2C#N)cc1	n	n	73	x	x	x
COc1ccc(NC(=O)N2C[C@@H]3N[C@H](C2)[C@@H]3c2ccc(-c3ccc(OC)cc3)cc2)cc1	x	n	n	n	93	n
C[C@@H]1CN([C@H](C)CO)S(=O)(=O)c2ccc(C3=CCCCC3)cc2O[C@@H]1CN(C)C(=O)c1ccncc1	n	n	n	n	x	n
COCOc1cccc(CN2CCC2(C)C(=O)Nc2ccc(C)c(O)c2)c1 (configuration not stated)	n	n	x	8.8	n	n
O=C(Nc1ccc(F)cc1)N1CC(=O)N2[C@H](CO)[C@@H](c3ccc(-c4ccccc4)cc3)[C@@H]2C1	x	n	n	n	n	60
C[C@@H]1CCCCO[C@H](CN(C)Cc2ccc(C(F)(F)F)cc2)[C@@H](C)CN([C@@H](C)CO)C(=O)c2cc(NC(=O)Nc3ccccc3)ccc2O1	n	n	n	n	n	68.8
O=C1CN(S(=O)(=O)Cc2ccccc2)C[C@H]2[C@@H](c3ccc(C#CC4CC4)cc3)[C@H](CO)N12	x	n	n	n	n	n
O=C(C[C@H]1CC[C@@H]2[C@H](COC[C@H](O)CN2Cc2ccncc2)O1)NCc1ccccc1Cl	x	n	n	n	x	x
C[C@@H]1CCCCO[C@H](CN(C)Cc2ccc(Cl)c(Cl)c2)[C@H](C)CN([C@@H](C)CO)C(=O)c2cc(NC(=O)Nc3ccc(C(F)(F)F)cc3)ccc2O1	n	n	n	n	90	n
O=C(Nc1ccc(Br)cn1)c1cccc(S(=O)(=O)N2CCCC2)c1	56.5	n	x	n	n	n
CC(C)OCCCNC(=O)c1cccc(NC(=O)c2ccccc2)c1	x	n	n	n	126	n
Cc1ccccc1NC(=O)C[C@H]1CC[C@H]2[C@@H](COc3ccc(NC(=O)c4ccc(Cl)cc4)cc3C(=O)N2C)O1	x	x	n	x	x	x
COC(=O)c1cc2c(=O)c3ccccc3oc2nc1/C=C/N(C)C	n	n	n	28	n	n
Cc1ccc(NC(=O)c2cc(S(=O)(=O)NCCC3=CCCCC3)ccc2F)cc1	x	n	x	n	64	n
CC(C)NC(=O)Nc1ccc2c(c1)C(=O)N([C@H](C)CO)C[C@H](C)[C@H](CN(C)Cc1ccc(C(F)(F)F)cc1)OCCCC[C@H](C)O2	n	n	n	n	n	n
O=C(C[C@H]1C[C@@H]2c3cc(NS(=O)(=O)c4ccc(F)cc4)ccc3O[C@@H]2[C@@H](CO)O1)NCc1ccc(Oc2ccccc2)cc1	n	n	n	n	101.0	n
